Test results taken from PubChem BioAssay (EPA / NIEHS).
Several values for one entry are separate records, joined by “and”; a condition that tells them apart may be missing. Equal values may be shown once. Records with an inconclusive call do not appear. Some structures have more than one record in an assay (separate samples or runs), and their calls can disagree. Activity calls are given as the source filed them. Rule for the calls: active = hit-call score of the fitted dose curve at least 0.9, where 1 is the maximum; inconclusive = response in the unintended direction; inactive = score below 0.9.

Assays:
[1] = TOX21_p53_BLA_p2_viability: Viability Assessment in the Tox21 HCT-116 p53 Agonism Beta-lactamase Assay, Phase 2 (AID 2283591);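 note: compound exposure lasted 16 h at 37 °C; actives lower the ATP signal meaning cytotoxicity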
Summary of the method: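 HCT-116 p53-bla cells (4000/well) rested 5 h at 37C, then received compounds in DMSO (217-fold dilution) for 16 h at 37C, 5% CO2. After the CCF4 read, CellTiter-Glo was added; ATP luminescence was read after 30 min at room temperature.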

[2] = target: Cellular tumor antigen p53 (Homo sapiens) (UniProt P04637); test: TOX21_p53_BLA_p2_ratio: Tox21 HCT-116 p53 Agonism Beta-lactamase Assay, Ratio, Phase 2 (AID 2283592)
Chain of Cellular tumor antigen p53 (Homo sapiens) (P04637 whole entry, looked up): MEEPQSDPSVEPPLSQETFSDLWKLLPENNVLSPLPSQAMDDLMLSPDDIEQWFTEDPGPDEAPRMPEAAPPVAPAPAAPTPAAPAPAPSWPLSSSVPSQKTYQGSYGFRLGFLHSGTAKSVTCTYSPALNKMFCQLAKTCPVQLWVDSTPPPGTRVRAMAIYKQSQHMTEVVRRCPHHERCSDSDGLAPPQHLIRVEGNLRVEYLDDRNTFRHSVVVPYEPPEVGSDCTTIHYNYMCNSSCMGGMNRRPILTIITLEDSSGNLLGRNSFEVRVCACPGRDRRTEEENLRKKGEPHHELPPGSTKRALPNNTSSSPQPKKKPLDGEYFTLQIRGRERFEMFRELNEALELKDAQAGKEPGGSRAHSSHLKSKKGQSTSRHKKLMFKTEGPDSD
Summary of the method: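 In this cell-based reporter format, HCT116 cells were dosed with chemicals delivered from DMSO by 217-fold dilution and incubated 16 h at 37C. Emission at 460 and 530 nm after 2 h CCF4-AM loading provided the ratio, fitted upward versus DMSO.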

[3] = TOX21_p53_BLA_p3_viability: Viability Assessment in the Tox21 HCT-116 p53 Agonism Beta-lactamase Assay, Phase 3 (AID 2283593);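 note: cells exposed to compound for 16 h before reading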
Summary of the method: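 HCT-116 cells (4000/well) rested 5 h at 37C, then got DMSO compounds by pin tool (217-fold dilution) for 16 h at 37C, 5% CO2. After the bla read, CellTiter-Glo was added and luminescence read at 30 min, room temperature.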

[4] = target: Cellular tumor antigen p53 (Homo sapiens) (UniProt P04637); test: TOX21_p53_BLA_p3_ratio: Tox21 HCT-116 p53 Agonism Beta-lactamase Assay, Ratio, Phase 3 (AID 2283596)
Summary of the method: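 HCT116 p53-bla cells (4000/well) given compound in DMSO (217-fold dilution) after 5 h, incubated 16 h at 37C. CCF4-AM substrate 2 h at room temperature; 460/530 nm emission ratio, gain fitted against DMSO.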

[5] = TOX21_p53_BLA_p4_viability: Viability Assessment in the Tox21 HCT-116 p53 Agonism Beta-lactamase Assay, Phase 4 (AID 2283597);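 note: hits lower the luminescence signal meaning cytotoxicity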
Summary of the method: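 We seeded HCT116 p53 reporter cells at 4000/well and waited 5 h. We then added compounds in DMSO at a 217-fold dilution and incubated for 16 h. Viability was read as CellTiter-Glo luminescence after 30 min at RT.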

[6] = target: Cellular tumor antigen p53 (Homo sapiens) (UniProt P04637); test: TOX21_p53_BLA_p5_ratio: Tox21 HCT-116 p53 Agonism Beta-lactamase Assay, Ratio, Phase 5 (AID 2283599)
Summary of the method: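 HCT-116 cells carrying a p53-inducible beta-lactamase reporter were seeded at 4000 cells/well and dosed after 5 h with compound in DMSO (217-fold dilution). After 16 h at 37C, CCF4-AM substrate was added for 2 h, and the 460/530 nm emission ratio was scored as gain-of-signal versus DMSO.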

[7] = TOX21_p53_BLA_p5_viability: Viability Assessment in the Tox21 HCT-116 p53 Agonism Beta-lactamase Assay, Phase 5 (AID 2283600)
Summary of the method: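 Compounds, pinned from DMSO at 217-fold dilution, were left on the cells for 16 h. The viability endpoint was ATP content measured by CellTiter-Glo luminescence, where falling signal reflects cytotoxicity.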

[8] = target: Cellular tumor antigen p53 (Homo sapiens) (UniProt P04637); test: TOX21_p53_BLA_p4_ratio: Tox21 HCT-116 p53 Agonism Beta-lactamase Assay, Ratio, Phase 4 (AID 2283601)
Summary of the method: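 HCT116 cells carrying an inducible beta-lactamase reporter were plated at 4000 cells/well, rested 5 h, then exposed to compounds in DMSO (217-fold dilution) for 16 h at 37C. CCF4-AM substrate was loaded 2 h at room temperature; 460/530 nm emission ratio scored gain-of-signal versus DMSO.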

[9] = target: Norway rat Vesicular Monoamine Transporter (VMAT2), neurotransmitter transporter, Slc18a2 (gene 25549) (UniProt Q01827); test: NVS_TR_rVMAT2: NovaScreen (NVS) Transporter Assay for Norway rat Vesicular Monoamine Transporter (VMAT2), neurotransmitter transporter (AID 2283376);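 note: actives lower the bound radioligand signal below the DMSO level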
Chain of Norway rat Vesicular Monoamine Transporter (VMAT2), neurotransmitter transporter, Slc18a2 (gene 25549) (Q01827 whole entry, looked up): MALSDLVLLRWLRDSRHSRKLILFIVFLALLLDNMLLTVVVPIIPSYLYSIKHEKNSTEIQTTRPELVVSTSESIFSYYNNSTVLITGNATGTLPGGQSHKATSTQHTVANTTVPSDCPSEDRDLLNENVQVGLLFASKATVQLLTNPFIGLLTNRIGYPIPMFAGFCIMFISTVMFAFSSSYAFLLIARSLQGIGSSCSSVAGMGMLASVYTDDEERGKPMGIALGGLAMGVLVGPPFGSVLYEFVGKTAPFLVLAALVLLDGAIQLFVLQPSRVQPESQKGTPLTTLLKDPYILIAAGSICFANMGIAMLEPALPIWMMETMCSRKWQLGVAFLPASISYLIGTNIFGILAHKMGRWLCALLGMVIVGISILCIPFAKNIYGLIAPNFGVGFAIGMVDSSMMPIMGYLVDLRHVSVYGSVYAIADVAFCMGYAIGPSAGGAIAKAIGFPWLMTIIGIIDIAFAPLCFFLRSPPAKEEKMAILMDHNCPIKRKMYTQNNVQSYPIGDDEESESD
Summary of the method: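 Rat forebrain tissue preparation used in a cell-free radioligand binding format; displacement read by filter-based scintillation counting 1 hour after dosing. Primary screen in duplicate at 25 uM, actives then run in concentration series; loss of signal versus DMSO baseline.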

[10] = target: mouse Estrogen Receptor alpha (Era), Esr1 (gene 13982) (UniProt P19785); test: NVS_NR_mERa: NovaScreen (NVS) Nuclear Receptor Binding Assay for mouse Estrogen Receptor alpha (Era) (AID 2283378);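 note: hit means loss of bound radioligand signal relative to DMSO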
Chain of mouse Estrogen Receptor alpha (Era), Esr1 (gene 13982) (P19785 whole entry, looked up): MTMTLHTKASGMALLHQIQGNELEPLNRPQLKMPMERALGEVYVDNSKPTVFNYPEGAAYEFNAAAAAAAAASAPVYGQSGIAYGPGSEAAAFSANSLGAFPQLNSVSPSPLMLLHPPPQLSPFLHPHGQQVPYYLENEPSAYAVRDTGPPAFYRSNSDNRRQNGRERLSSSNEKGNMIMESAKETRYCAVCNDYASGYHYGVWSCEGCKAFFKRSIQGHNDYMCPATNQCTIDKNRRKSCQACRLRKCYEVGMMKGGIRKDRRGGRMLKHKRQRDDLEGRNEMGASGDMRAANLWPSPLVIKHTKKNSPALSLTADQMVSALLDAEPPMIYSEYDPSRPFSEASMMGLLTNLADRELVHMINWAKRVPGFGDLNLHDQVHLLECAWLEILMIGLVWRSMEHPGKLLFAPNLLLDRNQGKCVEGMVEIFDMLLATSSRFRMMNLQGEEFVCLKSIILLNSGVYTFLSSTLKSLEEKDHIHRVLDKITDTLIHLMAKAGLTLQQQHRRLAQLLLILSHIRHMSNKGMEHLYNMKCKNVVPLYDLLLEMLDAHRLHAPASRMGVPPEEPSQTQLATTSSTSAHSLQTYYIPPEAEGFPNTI
Summary of the method: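 Filter scintillation counts of bound radioligand, measured 18 h post-dose, gave the readout; decreased signal relative to DMSO controls indicated displacement from mouse Era. Primary screen ran in duplicate at 25 uM; active chemicals were retested across concentrations.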

ClC1=C(Cl)C2(Cl)C(CBr)CC1(Cl)C2(Cl)Cl (stereo unspecified)
AC50 [1]: 73.5 µM (active) | outcome [1]: inactive | outcome [2]: inactive | AC50 [3]: 63.4 µM (active) and 20.2 µM (active) | outcome [4]: inactive | outcome [5]: inactive | outcome [6]: inactive | AC50 [7]: 36.3 µM (active) | outcome [7]: inactive | outcome [8]: inactive

CCCCCCCCCCCCCCCC(=O)OC/C=C(C)/C=C/C=C(C)/C=C/C1=C(C)CCCC1(C)C
outcome [9]: inactive

O=C(c1ccccc1)c1ccc(O)cc1O
outcome [9]: inactive

COC(=O)OC
outcome [9]: inactive

COC(=O)c1ccc(C(=O)OC)cc1
outcome [9]: inactive

Cc1oc2c(NC(=O)c3c(Cl)cccc3Cl)cccc2c1C(C)(C)O
AC50 [9]: 11.9 µM (active)

C=C(C)C(=O)OCCOCCOCCOC(=O)C(=C)C
outcome [9]: inactive

CC1CCC(C(C)C)C(OC(=O)c2ccccc2N)C1 (stereo unspecified)
AC50 [1]: 45.5 µM (active) and 38.5 µM (active) | AC50 [2]: 76.3 µM (active) | outcome [2]: inactive | AC50 [3]: 23 µM (active) | outcome [4]: inactive | AC50 [5]: 45.5 µM (active) and 34.7 µM (active) | AC50 [6]: 42.8 µM (active) | AC50 [7]: 31.7 µM (active) | outcome [7]: inactive | outcome [8]: inactive

C/C=C\C/C=C/CCCCCCCCOC(C)=O
outcome [9]: inactive

NNC(=O)c1ccncc1
outcome [9]: inactive

CCCC(O)C(O)CO (stereo unspecified)
outcome [9]: inactive

CCOC(=O)CC(=O)OCC
outcome [9]: inactive

c1ccc(C[P+](c2ccccc2)(c2ccccc2)c2ccccc2)cc1
AC50 [9]: 16.7 µM (active)

CCCCCCCCCCCCCC[P+](CCCCCC)(CCCCCC)CCCCCC
AC50 [1]: 33.6 µM (active) and 20.1 µM (active) | outcome [1]: inactive | AC50 [2]: 59.6 µM (active) and 51.8 µM (active) | outcome [2]: inactive | AC50 [3]: 46.3 µM (active) and 28.9 µM (active) | AC50 [4]: 67.4 µM (active) and 50.1 µM (active) and 7.15 µM (active) | AC50 [5]: 34.3 µM (active) and 20.3 µM (active) | outcome [5]: inactive | AC50 [6]: 59.5 µM (active) and 58.6 µM (active) | outcome [6]: inactive | AC50 [7]: 32.3 µM (active) and 26.6 µM (active) | AC50 [8]: 66 µM (active) and 48.6 µM (active)

Clc1ccc(Nc2nnc(Cc3ccncc3)c3ccccc23)cc1
AC50 [9]: 7.04 µM (active)

Nc1ccc([As](=O)(O)O)cc1
outcome [1]: inactive | AC50 [2]: 35.1 µM (active) | outcome [2]: inactive | outcome [4]: inactive | outcome [5]: inactive | outcome [6]: inactive | outcome [7]: inactive | AC50 [8]: 42.1 µM (active) | outcome [8]: inactive

O=C=NC1CCC(CC2CCC(N=C=O)CC2)CC1 (stereo unspecified)
AC50 [9]: 9.03 µM (active)

N#CC(C#N)=NNc1cccc(Cl)c1
outcome [10]: inactive | AC50 [1]: 20.8 µM (active) | AC50 [2]: 2.66 µM (active) | outcome [3]: inactive | AC50 [4]: 1.24 µM (active) | AC50 [5]: 6.28 µM (active) | AC50 [6]: 26.7 µM (active) | AC50 [7]: 46.1 µM (active) | AC50 [8]: 13.8 µM (active)

Cc1cc(CCC(=O)OCCOCCOCCOC(=O)CCc2cc(C)c(O)c(C(C)(C)C)c2)cc(C(C)(C)C)c1O
outcome [9]: inactive

CCCCCCCCCCCCCCn1cc[n+](C)c1
AC50 [1]: 82.2 µM (active) and 60.1 µM (active) | outcome [1]: inactive | AC50 [2]: 6.74 µM (active) and 2.12 µM (active) | outcome [2]: inactive | AC50 [3]: 10.3 µM (active) and 77.3 µM (active) | outcome [3]: inactive | AC50 [4]: 14 µM (active) and 6.93 µM (active) | outcome [4]: inactive | AC50 [5]: 598 nM (active) and 40 µM (active) | outcome [5]: inactive | AC50 [6]: 49.6 µM (active) and 39.7 µM (active) | AC50 [7]: 86.2 µM (active) and 46.2 µM (active) | outcome [7]: inactive | AC50 [8]: 63.9 µM (active) and 63.4 µM (active) | outcome [8]: inactive

[Cl][Sc]([Cl])[Cl]
outcome [9]: inactive

Oc1ccc(/C=C/c2cc(O)cc(O)c2)cc1
AC50 [9]: 21 µM (active)
